From PubChem BioAssay AID504604 (National Center for Advancing Translational Sciences (NCATS), 2011)
“And” between values parts separate entries of the source, which are not always exact repeats. Equal entries are not always repeated. The source made the active and inactive calls. Calls follow the shape of the dose curve; as a rule, active = well fitted inhibition curve with a large enough effect; inconclusive = small, poorly fitted or top-dose-only effect; inactive = flat fitted curve, though single readings scatter.

Experiment: Quantitative high throughput screen to test activity of anti-malarial compounds in the Dd2 strain of Plasmodium Falciparum
Settings: P. falciparum Dd2 in RBCs, SYBR Green growth, 72 h
Text: NIH Molecular Libraries Probe Production Network [MLPCN] NIH Chemical Genomics Center [NCGC] MLPCN Grant: R21 NS059500 Assay Provider: David Fidock and Eric Ekland, Columbia University The goal of this screen is to measure the ability of a set of anti-malarial compounds to inhibit the Dd2 strain of P. falciparum. These compounds have been screened in a delayed death phenotype assay and have been identified as inhibitors of the delated death phenotype, by inhibiting the development of the apicoplast in the malarial parasite Plasmodium falciparum (described below) The biochemical processes that make this organelle essential for erythrocytic stage parasites are not well understood. However, antibiotics, such as azithromycin and tetracycline, which target the apicoplast translational machinery, have a potent antimalarial effect. […] We have developed a cell-based assay that measures parasite growth based on the expression of an integrated copy of a firefly luciferase reporter. To detect small molecules that cause this 'delayed death' phenotype, erythrocytes infected with the luciferase-expressing parasites were incubated with compounds for either one or two generations, corresponding to 48 and 96 hours, respectively. Compounds that inhibit parasite growth in the second generation, but not the first, should be enriched in antimalarials that target the apicoplast. Growth inhibition is detected by a decrease in luciferase activity
3 ul culture medium was dispensed into black clear-bottom plates (aurora) with multidrop Combi followed by a pin-transfer of […] compounds and positive control into assay plates. (Controls: 1 mM Artemisinin 1:2 dilution in duplicate Multi-Drop dispense of P. falciparum infected RBCs (0.3% parasitemia, 2.5% hematocrit final concentration) followed by 72 hr incubation (37C, 5% CO2). Multi-drop dispense 2 ul 10 X SYBR Green lysis buffer ([…] Tris-HCl, 10 mM EDTA, 0.16% saponin (w/v), 1.6% Triton-X (v/v), 10 x SYBR Green I supplied as 10,000 x final concentration by Invitrogen) into assay plates. Incubated at Room temperature, overnight in the dark and then read using Envision (Perkin Elmer) with fluorescence intensity at 485 nm excitation and 535 nm emission wavelengths.

Potency, active:
C=CCOC(=O)N(C)C[C@@H]1OCCCC[C@H](C)Oc2ccc(NC(=O)Nc3ccccc3)cc2C(=O)N([C@H](C)COC(=O)c2ccccc2)C[C@H]1C 896 nM
COc1ccc(COC[C@H](C)N2C[C@@H](C)[C@H](CN(C)Cc3ccc(OC)cc3)OCCCC[C@H](C)Oc3ccc(NC(=O)Nc4ccccc4)cc3C2=O)cc1 798 nM
C[C@@H]1CN([C@@H](C)CO[Si](C)(C)C(C)(C)C)C(=O)c2cc(NC(=O)Nc3ccccc3)ccc2O[C@@H](C)CCCCO[C@H]1CN(C)S(=O)(=O)c1ccc(F)cc1 5 nM
C[C@@H]1CN([C@H](C)CO[Si](C)(C)C(C)(C)C)C(=O)c2cc(NC(=O)Nc3ccccc3)ccc2O[C@@H](C)CCCCO[C@H]1CN(C)S(=O)(=O)c1ccc(F)cc1 565 nM
COCCOCOC[C@H](C)N1C[C@@H](C)[C@H](CN(C)S(=O)(=O)c2ccc(F)cc2)OCCCC[C@H](C)Oc2ccc(NC(=O)Nc3ccccc3)cc2C1=O 35.7 nM
C[C@@H]1CN([C@@H](C)CO)C(=O)c2cc(NC(=O)Nc3ccccc3)ccc2O[C@@H](C)CCCCO[C@H]1CN(C)C(=O)OC(C)(C)C 2250 nM
C[C@@H]1CCCCO[C@@H](CN(C)Cc2ccc(F)cc2)[C@H](C)CN([C@@H](C)CO)C(=O)c2cc(NC(=O)Nc3ccccc3)ccc2O1 6340 nM
C[C@@H]1CN([C@@H](C)CO)C(=O)c2cc(NC(=O)Nc3ccccc3)ccc2O[C@@H](C)CCCCO[C@H]1CN(C)S(=O)(=O)c1cccnc1 4490 nM
C[C@@H]1CN([C@@H](C)CO)C(=O)c2cc(NC(=O)Nc3ccccc3)ccc2O[C@@H](C)CCCCO[C@H]1CN(C)S(=O)(=O)c1cccc(F)c1 50.4 nM
C[C@@H]1CN([C@@H](C)COC(=O)c2ccccc2)C(=O)c2cc(NC(=O)Nc3ccccc3)ccc2O[C@@H](C)CCCCO[C@H]1CN(C)C(=O)OC(C)(C)C 798 nM
C[C@@H]1CN([C@@H](C)CO)C(=O)c2cc(Nc3nc4ccccc4o3)ccc2O[C@@H](C)CCCCO[C@H]1CN(C)S(=O)(=O)c1ccc(F)cc1 2000 nM
C[C@@H]1CCCCO[C@H](CN(C)C(=O)Nc2ccc(F)cc2)[C@H](C)CN([C@@H](C)CO)C(=O)c2cc(NS(=O)(=O)c3ccccc3)ccc2O1 504 nM
C=CCOC(=O)N(C)C[C@@H]1OCCCC[C@H](C)Oc2ccc(NC(=O)Nc3ccccc3)cc2C(=O)N([C@@H](C)CO)C[C@H]1C 1260 nM
C=CCOC(=O)N(C)C[C@H]1OCCCC[C@H](C)Oc2ccc(NC(=O)Nc3ccccc3)cc2C(=O)N([C@@H](C)CO[Si](C)(C)C(C)(C)C)C[C@H]1C 565 nM
C[C@@H]1CN(C)C(=O)c2cc(NC(=O)Nc3ccccc3)ccc2O[C@@H](C)CCCCO[C@@H]1CN(C)S(=O)(=O)c1ccc(F)cc1 3570 nM
Cc1noc(C)c1NC(=O)Nc1ccc2c(c1)C(=O)N([C@@H](C)CO)C[C@@H](C)[C@H](CN(C)S(=O)(=O)c1ccc(F)cc1)OCCCC[C@H](C)O2 634 nM
C[C@@H]1CN(CCO[Si](C)(C)C(C)(C)C)C(=O)c2cc(NC(=O)Nc3ccccc3)ccc2O[C@@H](C)CCCCO[C@H]1CN(C)S(=O)(=O)c1ccc(F)cc1 225 nM
C[C@@H]1CN([C@@H](C)CO)C(=O)c2cc(NC(=O)Nc3ccccc3)ccc2O[C@@H](C)CCCCO[C@H]1CN(C)S(=O)(=O)c1ccccc1F 2000 nM
C[C@@H]1CN([C@@H](C)COC(=O)C(C)(C)C)C(=O)c2cc(NC(=O)Nc3ccccc3)ccc2O[C@@H](C)CCCCO[C@H]1CN(C)S(=O)(=O)c1ccc(F)cc1 50.4 nM
C[C@@H]1CN([C@@H](C)CN=[N+]=[N-])C(=O)c2cc(NC(=O)Nc3ccccc3)ccc2O[C@@H](C)CCCCO[C@H]1CN(C)S(=O)(=O)c1ccc(F)cc1 56.5 nM
C[C@@H]1CN([C@@H](C)CO)C(=O)c2cc(NC(=O)Nc3ccccc3)ccc2O[C@@H](C)C/C=C\CO[C@H]1CN(C)S(=O)(=O)c1ccc(F)cc1 1260 nM
C[C@@H]1CN([C@@H](C)CO)C(=O)c2cc(NC(=O)Nc3ccccc3)ccc2O[C@@H](C)CCCCO[C@H]1CN(C)Cc1ccc(C(F)(F)F)cc1 1590 nM
COc1ccc(COCCN2C[C@@H](C)[C@H](CN(C)S(=O)(=O)c3ccc(F)cc3)OCCCC[C@H](C)Oc3ccc(NC(=O)Nc4ccccc4)cc3C2=O)cc1 252 nM
CC(C)N1C[C@@H](C)[C@H](CN(C)S(=O)(=O)c2ccc(F)cc2)OCCCC[C@H](C)Oc2ccc(NC(=O)Nc3ccccc3)cc2C1=O 56.5 nM
C[C@@H]1CN([C@@H](C)CO)C(=O)c2cc(NC(=O)Nc3ccccc3)ccc2O[C@@H](C)C/C=C/CO[C@H]1CN(C)S(=O)(=O)c1ccc(F)cc1 565 nM
C[C@@H]1CN([C@@H](C)CO)C(=O)c2cc(NC(=O)Nc3ccccc3)ccc2O[C@@H](C)CCCCO[C@H]1CN(C)S(=O)(=O)c1ccc(C(F)(F)F)cc1 1130 nM
C[C@@H]1CN([C@@H](C)COC(C)(C)C)C(=O)c2cc(NC(=O)Nc3ccccc3)ccc2O[C@@H](C)CCCCO[C@H]1CN(C)S(=O)(=O)c1ccc(F)cc1 3.6 nM
C[C@@H]1CN([C@@H](C)COC(=O)c2ccccc2)C(=O)c2cc(NC(=O)Nc3ccccc3)ccc2O[C@@H](C)CCCCO[C@H]1CN(C)S(=O)(=O)c1ccc(F)cc1 179 nM
C[C@@H]1CN([C@@H](C)CO)C(=O)c2cc(N)ccc2O[C@@H](C)CCCCO[C@H]1CN(C)S(=O)(=O)c1ccc(F)cc1 711 nM
COCOC[C@H](C)N1C[C@@H](C)[C@H](CN(C)S(=O)(=O)c2ccc(F)cc2)OCCCC[C@H](C)Oc2ccc(NC(=O)Nc3ccccc3)cc2C1=O 28.3 nM
Cc1noc(C)c1NC(=O)Nc1ccc2c(c1)C(=O)N(C(C)C)C[C@@H](C)[C@H](CN(C)S(=O)(=O)c1ccc(F)cc1)OCCCC[C@H](C)O2 179 nM and 2.52 µM
C[C@@H]1CN(CCO)C(=O)c2cc(NC(=O)Nc3ccccc3)ccc2O[C@@H](C)CCCCO[C@H]1CN(C)S(=O)(=O)c1ccc(F)cc1 2520 nM
CC(C)NC(=O)Nc1ccc2c(c1)C(=O)N([C@@H](C)CO)C[C@@H](C)[C@H](CN(C)S(=O)(=O)c1ccc(F)cc1)OCCCC[C@H](C)O2 1790 nM
